Test results published in the supplement of paper PMC11417369.
± gives the standard deviation of the averaged measurements. Whole data set: some 25,000 sequences, median “ln(normalized median fluorescence intensity)” near 7.9, cut for the highest 2% near 11. For the sample, the highest values were picked, then their nearest neighbours and some sequences at random.

tested on: PfAP2-I AP2 domain 3 (GST-tagged); assay: gcPBM binding intensity (ln(normalized median fluorescence intensity)); higher = stronger DNA binding
Outline: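 Each value is the highest Masliner-normalised natural-log median intensity across replicate spots of either orientation of a probe. The probes were primer-extended double-stranded 36-bp intergenic genomic sequences on an Agilent 4 × 180k array, alongside negative controls, exposed for 1 h to GST-tagged P. falciparum DNA-binding domains expressed in E. coli. Bound protein was picked up with Alexa488 anti-GST antibody and scanned at 488 nm.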

Sequence	gcPBM binding intensity (ln)
AAAAAAAAAAAAAACATACACACATTGAACTTTTAT [CACACA_site3251]	8.18 ± 0.54
TACACACCTAACTATGCATGCATCAATATAGTGGAT [TGCATGCA_site443]	7.76 ± 0.75
TTGGGTGCATATATTTGTACACATTATTTCTATTTT [XGTACX_site3688]	11.2 ± 0.85
AATAAATACTAAATGGTGCAAAATTTTTTAACACTG	10.8 ± 0.42
TATATATATATTTATACACACATTAGTGTAGACATG [CACACA_site8964]	8.915 ± 0.021
AGGATATAAAGTTGTGCATGTCAAGTGCACCGTATT [TGCATGCA_site451]	11 ± 0.35
TAAATGAAAATATGTACACACTTGAAAACTTTTATG [CACACA_site7388]	7.84 ± 0.45
AAAATCTAATATAATGCACACATAAAAAAAAATCAA [CACACA_site9211]	10.9 ± 0.59
TAATATTTTAATTGTGTGCACATTAATATTATAAAA	10.1 ± 0.16
AATAGTCGTGTGCATACACACCTTAACTATAATATA [CACACA_site6636]	8.83 ± 0.2
ACTAAACGAATAAATTGTACAAAGAAATATATTCAT [XGTACX_site6766]	7.83 ± 0.54
TAAAATATTATCTACGCACACATTAAAATAAAAAAA [CACACA_site3709]	8.32 ± 0.2
ATTCTTAAAAAATAAGTGCAAAATAATTAAATAAAT	10.23 ± 0.014
TAAATTAAAAAACATAAACTATTGGAAACGCATTGA [CACACA_negctrl_site935]	7.57 ± 0.64
AGAATTTTAGATTTAGCACACATTTTTTTTTTTTTT [CACACA_site4081]	8.34 ± 0.45
TCGTAAACTTTATGCACACACATATACATATTTCAT [CACACA_site739]	10.2 ± 0.53
TTATTTATTTATATAGTGCAATAAACACATAAATAG	10.8 ± 0.47
TTGCATATTTCTAATTGTACATTATTTTATTTTATA [XGTACX_site8451]	7.75 ± 0.54
TAATGGTGTTCATGTGGTACACTTTATAAATTGGCA [XGTACX_site729]	7.9 ± 0.47
AATAAATTCATGATAGTGCAAAAATTATTTTTGTTA	9.49 ± 0.028
TGTATAAATATAATCACACATATATATATATATATA [CACACA_site4365]	9.32 ± 0.53
CCTTTCCTTTTATAAGTGCATATAACAAATGTATAC [GTGCAC_site9872]	10 ± 0.11
GTTTCCTTAATATTCACACACATATATATAATATAT [CACACA_site1856]	8.22 ± 0.54

Sequence	gcPBM binding intensity (ln)
TATATTTATTATAACACACACATATAAATATTATAG [CACACA_site6726]	7.95 ± 0.48
TACAACAATTTTTGCACACACCAAAACATAAAATAA [CACACA_site4964]	9.15 ± 0.22
AAAAAAAAAAAACACACACACACACCCAAATATATA [CACACA_site150]	7.91 ± 0.2
CATATGCATACTATACGTACATATGTATATAATATA [XGTACX_site7738]	8.03 ± 0.42
TATATTTATAAATGAACACACACGCAATTTGAATCG [CACACA_site3370]	7.89 ± 0.49
ATTTAAATACAAAATTGTACTTTTCTATATTTAACA [XGTACX_site6146]	7.79 ± 0.41
AATATTATATATATGGGTACTAATTCCTTTAATTTC [XGTACX_site102]	7.45 ± 0.53
AAAGAATTATATAAGGTGCACGAATGTTTCTTTAAT	10.96 ± 0.035
ATATATTATGGGTGTGCACACAATATTTATATGTTC [CACACA_site2270]	9.59 ± 0.23
TTATATTATTCGTGTGTGCACGATATTTCATAATTG [GTGCAC_site9767]	10.1 ± 0.2
ACTTAGGAAATAAAACGTACATTAAATATATACATA [XGTACX_site2990]	7.84 ± 0.35
GTTATTGAAAAAATAGTGCAATATAACAAAGTAAAA	11.4 ± 0.52
ATATATTTTTTAAACACACACATAAATATTTGTGTA [CACACA_site2879]	7.84 ± 0.49
AAATACTGATTTGGTTGTACATGTGCACTATATAAC [XGTACX_site3795]	11.3 ± 0.56
TGAAAAAAAAAAAAAAAAAAAAGAAAAAAAAAAAAA [CACACA_negctrl_site709]	7.82 ± 1.2
ATATATTATATTTAAGTGCATTAATTAAAATGCTTA [GTGCAC_site9403]	11.1 ± 0.73
ATAAAGATTAACAAAGTGCATTTATATATATAATCT [GTGCAC_site9407]	9.865 ± 0.092
TATGTAATAAAATATACACACAATATACTTATATAT [CACACA_site3682]	7.53 ± 0.55
ATCAAAAATATAAAAAATATAAACAATTTATTATCA [CACACA_negctrl_site768]	7.32 ± 0.47
TTTTTACTATAAGGGGAAAAAAAAAAAAATAATATA [XGTACX_negctrl_site279]	7.78 ± 0.28
ATATATATATATATAGTGCATAATGTTTTAATAGAT	11 ± 0.33
AGTGCATACATGAATTGTACTTTAAAATAAATTCTA [XGTACX_site8156]	9.7 ± 0.52
ATTTATATTAAAAGTGTGCACTTTTTTTTTTTTTTT	9.77 ± 0.085

Sequence	gcPBM binding intensity (ln)
TTATTATAATCATTAGTGCATATATTATTTTTATAT	9.795 ± 0.049
CATTTGCACCCGCACACACACATAAAAAGAAAAATA [CACACA_site4350]	10.7 ± 0.8
ATTGCCATTGTTAATGCATGTAACAATTCAGCTCAT [TGCATGCA_site56]	8 ± 0.83
TTTTCTTTTTCCAAAAGTACGTAATTTAAACATTTT [XGTACX_site2066]	7.83 ± 0.43
GTAATTTTTTTCTATACACACATATCTATAATATAT [CACACA_site7284]	8.09 ± 0.6
ATAAAATATAAAAACGCACACAATTATAAGGGTGTA [CACACA_site177]	7.95 ± 0.35
TTTTTCCTATTTTTAGTGCACATATAAATAAATAAA [GTGCAC_site9821]	11.6 ± 0.23
AAAAAAAAAAAAATGGTGCAACTTTGTTAAAGGAAA [GTGCAC_site9950]	9.56 ± 0.12
AAAAAAAAAAAAAGTGCACACTTTTAATATAAATAT [CACACA_site3314]	10 ± 0.35
AAAAAAAAAATTTAGGTGCATACAAATAAATTATAT [GTGCAC_site9521]	10.2 ± 0.48
CATATGTTATATGTAGTGCATTACTATAGGATTTAT [GTGCAC_site9860]	11.4 ± 0.64
TGAAAAATATAAGGTTGTACTTACATCGGGAATAAT [XGTACX_site4701]	8.05 ± 0.55
ATTAAAACACAATATTCACACATGTATATTATATAT [CACACA_site5191]	7.72 ± 0.51
AATATCATTATATAAGTGCATTTTTTAAAAGATAAA [GTGCAC_site9479]	9.04 ± 0.22
CATTTTTTTTTATAAATACACACGTACGGGTGCATA [CACACA_site1569]	8.54 ± 0.54
TTTTTTTTTTTTAATGCACACAATATATAATATGTA [CACACA_site3694]	11.2 ± 0.4
TTAAACTTGTTTTGGATGCACTATATAATTCATTTT [GTGCAC_site9549]	9.45 ± 0.15
TATAAAATAAATTGTGCACACATATTTATAAATATG [CACACA_site2330]	10.71 ± 0.078
AATAAAATGAGATGTTGTACAGTTTTGATATATGCA [XGTACX_site3052]	7.96 ± 0.19
AAATATAATTAATGATGTACACTTATAGATATTGAT [XGTACX_site8435]	8.09 ± 0.24
AAGTGCATATTATTCACACATAATAATTGTATACCT [CACACA_site5965]	10.3 ± 0.47
TAATAATTATTGCACGCACACAAAAACCTATAGATT [CACACA_site2931]	11 ± 0.67
AAAGATGGAGTGATATGTACTGATATATTATTATAT [XGTACX_site6500]	7.62 ± 0.67

Sequence	gcPBM binding intensity (ln)
GAAAAAATAAAATAAAGTACATAACTATAATAAAAA [XGTACX_site4807]	7.9 ± 0.34
TTTTTTTTTTTTTTTGCACACTTAAATTTGGTGGGG [CACACA_site2344]	9.89 ± 0.19
ATAATATATGTATGTATGCACTTTTATTATTTTTTT	8.96 ± 0.15
TTGTGTGAGCAAGTAGTGCATAATATAAATAAAAAA [GTGCAC_site9802]	11.2 ± 0.54
GAAAAATTAAAAATAACACACACATATATATATTTA [CACACA_site8896]	7.56 ± 0.4
TGATTCTAACTTATGGTGCAACATTATGGACACCGT	10.3 ± 0.35
GGAAGCTAATTACACACATGCATATTTTTTTTTCAA [TGCATGCA_site548]	8.16 ± 0.83
CCCCCCGTGTTATATACACACATAATCAAATAAAAT [CACACA_site4111]	10.9 ± 0.4
TTTACTTTTTTTTCTTGTACTCATACATACTATCAT [XGTACX_site4919]	7.84 ± 0.83
TGAAATAAATAATGCACACTCTACAGATATACGTAT [CACACA_site5270]	11.1 ± 0.66
TTTATTTTATTCACTATCATAAGCAAAACTTAAACA [GTGCAC_negctrl_site287]	7.6 ± 0.4
CTAGGTATGCTTTAAACATGCAAAAATACAAATTAC [TGCATGCA_site239]	7.97 ± 0.76
TTAACAAATAAATGCACACATATATATAAATAATAT [CACACA_site28]	9.52 ± 0.35
AAAAAAAAAAAATACGTGCACTATGATATATTATAT	11.4 ± 0.36
GTTGTGTAATTCGTAACACACATAAAATATATATAA [CACACA_site6059]	7.76 ± 0.48
AATTAAATTACTTATACACACATAAAATGTCTGTAT [CACACA_site997]	7.76 ± 0.34
AAAATTAAAAATAACACACACATATTTATATTTATA [CACACA_site7329]	7.59 ± 0.4
ATAATGAACAAAGTAGTGCACTTTCCTTATCTTTTC	11.4 ± 0.26
GTGTGGTTACAGACACGAACACATTTTTTAAATATT [CACACA_negctrl_site83]	7.83 ± 0.28
ATGTATGCAAAAATGGTGCATATTAAATGTATAACA [GTGCAC_site9722]	10.8 ± 0.49
TATTAATATATAGTAGTGCAATAAAGATATACTGAA	10.9 ± 0.58
AATTAACCCTAATTTTGTACATATTCCTTTTCTCAT [XGTACX_site46]	7.92 ± 1
TTTATTTATGTGTGGGTGCATATACGTATGATGTAT	11 ± 0.72
